Measurements: PubChem BioAssay (NCI)
This is part of a sample that, as a whole, favours compounds with a hit. Of some 83,000 tested, about 20% had one in any assay.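 Single-concentration screen, 48 h exposure, 96-well plates. Endpoint: percent growth. Below 10 = active.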 Activity calls are given as the source filed them.

Experiments:
Experiment in all cases: NCI-60 one-dose screen, 48 h (100 = growth as untreated, 0 = no growth, -100 = all killed)
SK-MEL-2 melanoma = conditions: 10 µM
EKVX NSCLC = conditions: 10 µM
SN12C renal = conditions: 10 µM
TK-10 renal = conditions: 10 µM unless noted
ACHN renal = conditions: 10 µM
CAKI-1 renal = conditions: 10 µM
A498 renal = conditions: 10 µM
CCRF-CEM leukemia = conditions: 10 µM
UO-31 renal = conditions: 10 µM
MOLT-4 leukemia = conditions: 10 µM

Measured: growth

CCCC(=O)c1cc(C)ccc1OC
inactive: SK-MEL-2 melanoma 103% | EKVX NSCLC 117% | SN12C renal 94.5% | TK-10 renal 104% | ACHN renal 103% | CAKI-1 renal 104% | A498 renal 119% | CCRF-CEM leukemia 96.5%

CC(=O)/C(Cc1ccccc1)=N/O
inactive: SK-MEL-2 melanoma 99.7% | EKVX NSCLC 92.4% | SN12C renal 105% | UO-31 renal 96.2% | ACHN renal 98.6% | CAKI-1 renal 100% | A498 renal 75.6% | CCRF-CEM leukemia 99% | MOLT-4 leukemia 85%

Cc1cc(NC(=O)CSCC(=O)O)no1
inactive: SK-MEL-2 melanoma 122% | EKVX NSCLC 93.8% | SN12C renal 101% | TK-10 renal 86.6% | ACHN renal 105% | CAKI-1 renal 90% | A498 renal 120% | CCRF-CEM leukemia 107% | MOLT-4 leukemia 103%

CC(=O)NC(N)=S
inactive: SK-MEL-2 melanoma 111% | EKVX NSCLC 118% | SN12C renal 104% | TK-10 renal 100% | ACHN renal 104% | CAKI-1 renal 100% | A498 renal 112% | CCRF-CEM leukemia 86.7% | MOLT-4 leukemia 77.4%

COCCOC(=O)c1ccc(C(C)C)cc1
inactive: SK-MEL-2 melanoma 96.9% | EKVX NSCLC 100% | SN12C renal 103% | UO-31 renal 94.5% | ACHN renal 107% | CAKI-1 renal 99.4% | A498 renal 92.8% | CCRF-CEM leukemia 90.6% | MOLT-4 leukemia 88.2%

O=C(CS)Nc1ccc2ccccc2c1
inactive: SK-MEL-2 melanoma 116% | EKVX NSCLC 119% | SN12C renal 101% | UO-31 renal 88.7% | TK-10 renal 128% | ACHN renal 93.6% | A498 renal 98.8% | CCRF-CEM leukemia 81.1% | MOLT-4 leukemia 84.5%

Nc1nc2c(c(-c3nc(N)nc4c3CCc3ccccc3-4)n1)CCc1ccccc1-2
inactive: SK-MEL-2 melanoma 134% | EKVX NSCLC 89.9% | SN12C renal 102% | TK-10 renal 131% | ACHN renal 95.1% | CAKI-1 renal 76.9% | A498 renal 125% | CCRF-CEM leukemia 107% | MOLT-4 leukemia 115%

OCC(O)C(O)C(O)C(O)/C=N/O (configuration not stated)
inactive: SK-MEL-2 melanoma 107% | EKVX NSCLC 105% | SN12C renal 106% | UO-31 renal 98.4% | ACHN renal 112% | CAKI-1 renal 104% | CCRF-CEM leukemia 81.6% | MOLT-4 leukemia 82.7%

COc1ccccc1N=Nc1c(O)ccc2cc(S(=O)(=O)O)ccc12
inactive: SK-MEL-2 melanoma 96.4% | EKVX NSCLC 95.2% | SN12C renal 102% | UO-31 renal 84.7% | TK-10 renal 113% | ACHN renal 98.1% | CCRF-CEM leukemia 105% | MOLT-4 leukemia 104%

COC(=O)C(O)c1ccccc1 (configuration not stated)
inactive: SK-MEL-2 melanoma 103% | EKVX NSCLC 119% | SN12C renal 97% | TK-10 renal 106% | ACHN renal 100% | CAKI-1 renal 114% | A498 renal 132% | CCRF-CEM leukemia 98.1% | MOLT-4 leukemia 105%

Cc1ccccc1N=C(c1ccccc1)C1C(=O)c2ccccc2C1=O
inactive: SK-MEL-2 melanoma 59.9% | EKVX NSCLC 88.9% | SN12C renal 90.9% | UO-31 renal 82.5% | ACHN renal 88.3% | CAKI-1 renal 84.6% | CCRF-CEM leukemia 65.1% | MOLT-4 leukemia 56.4%
active: A498 renal -13.7%

C=CCNC(=O)c1ccc(OC)cc1
inactive: SK-MEL-2 melanoma 97.6% | EKVX NSCLC 109% | SN12C renal 99.1% | UO-31 renal 74.7% | TK-10 renal 120% | ACHN renal 106% | A498 renal 133% | CCRF-CEM leukemia 98.4% | MOLT-4 leukemia 102%

CN(C)CCN(C)CC(C)(C)C(=O)/C=C/c1ccc(Cl)cc1
active: SK-MEL-2 melanoma -25.6% | EKVX NSCLC -19.1% | SN12C renal 2.97% | TK-10 renal 0.991% | ACHN renal -27.3% | CAKI-1 renal 8.74% | CCRF-CEM leukemia -9.31% | MOLT-4 leukemia -14.7%
inactive: A498 renal 10.4%

Cc1cc2nc(CC(=O)c3ccccc3)c(=O)[nH]c2cc1C
inactive: SK-MEL-2 melanoma 102% | EKVX NSCLC 55.5% | SN12C renal 93.8% | TK-10 renal 149% | ACHN renal 93.8% | CAKI-1 renal 76.2% | A498 renal 127% | CCRF-CEM leukemia 88.5% | MOLT-4 leukemia 89%

COC(=O)c1cc(-c2ccc(Cl)c(Cl)c2)[nH]c(=O)c1C#N
inactive: SK-MEL-2 melanoma 120% | EKVX NSCLC 94.4% | SN12C renal 93.7% | TK-10 renal 103% | ACHN renal 94.8% | CAKI-1 renal 87.5% | A498 renal 125% | CCRF-CEM leukemia 104% | MOLT-4 leukemia 107%

CCOC(=O)CSc1c([N+](=O)[O-])ncn1C
inactive: SK-MEL-2 melanoma 95.4% | EKVX NSCLC 95.6% | SN12C renal 102% | UO-31 renal 89.8% | TK-10 renal 94.2% | ACHN renal 101% | A498 renal 114% | CCRF-CEM leukemia 94.8% | MOLT-4 leukemia 94.8%

NC(=S)N/N=C/c1ccc(N)cc1
inactive: SK-MEL-2 melanoma 104% | EKVX NSCLC 101% | SN12C renal 108% | UO-31 renal 91.6% | ACHN renal 108% | CAKI-1 renal 101% | A498 renal 91.2% | CCRF-CEM leukemia 87.2% | MOLT-4 leukemia 77.7%

C/C(=N/NC(N)=O)c1ccco1
inactive: SK-MEL-2 melanoma 108% | EKVX NSCLC 100% | SN12C renal 110% | UO-31 renal 95.8% | ACHN renal 102% | CAKI-1 renal 102% | A498 renal 111% | CCRF-CEM leukemia 106% | MOLT-4 leukemia 89.9%

CCOC(=O)c1cc(/C=C/c2ccc(Cl)cc2Cl)on1
inactive: SK-MEL-2 melanoma 109% | EKVX NSCLC 45.2% | SN12C renal 70.8% | TK-10 renal 155% | CAKI-1 renal 42.9% | A498 renal 133% | CCRF-CEM leukemia 19% | MOLT-4 leukemia 32.5%
active: ACHN renal 2.04%

C#CCSc1nnnn1-c1ccc(Br)c(C)c1
active: UO-31 renal -93.1%
inactive: SK-MEL-2 melanoma 86.9% | EKVX NSCLC 35.7% | SN12C renal 71.8% | TK-10 renal 111% | ACHN renal 92.5% | CCRF-CEM leukemia 87.5% | MOLT-4 leukemia 88.4%

Cc1cc(Cc2cc(C)c(N)cc2N)c(N)cc1N
inactive: SK-MEL-2 melanoma 96.7% | EKVX NSCLC 109% | SN12C renal 88.3% | UO-31 renal 77.2% | TK-10 renal 146% | ACHN renal 98.8% | CCRF-CEM leukemia 96.8% | MOLT-4 leukemia 73.2%

c1csc(-c2cc(-c3cc(-c4cccs4)[nH]n3)n[nH]2)c1
inactive: SK-MEL-2 melanoma 132% | EKVX NSCLC 64.8% | SN12C renal 97.4% | TK-10 renal 162% | ACHN renal 92.7% | CAKI-1 renal 79.6% | A498 renal 139% | CCRF-CEM leukemia 66.1% | MOLT-4 leukemia 97.7%

Cc1cc(C(C)(C)C)cc(C)c1Br
inactive: SK-MEL-2 melanoma 105% | EKVX NSCLC 100% | SN12C renal 100% | TK-10 renal 113% | ACHN renal 104% | CAKI-1 renal 93.5% | A498 renal 104% | CCRF-CEM leukemia 92.2% | MOLT-4 leukemia 99%

CCOC(=O)c1cc(/C=C/c2cccc(Cl)c2)on1
inactive: SK-MEL-2 melanoma 113% | EKVX NSCLC 75.4% | SN12C renal 86.2% | TK-10 renal 111% | ACHN renal 90.9% | CAKI-1 renal 91.3% | A498 renal 110% | CCRF-CEM leukemia 67% | MOLT-4 leukemia 99.9%

Cc1ccc(/C=C2\SC(=S)N(c3ccc(F)cc3)C2=O)o1
inactive: SK-MEL-2 melanoma 96.3% | EKVX NSCLC 82.4% | SN12C renal 87% | TK-10 renal 102% | ACHN renal 48.6% | CAKI-1 renal 54.9% | A498 renal 112% | CCRF-CEM leukemia 89.2% | MOLT-4 leukemia 79.1%

OCCN(CCO)C(=S)S
inactive: SK-MEL-2 melanoma 121% | EKVX NSCLC 96.3% | SN12C renal 102% | TK-10 renal 110% | ACHN renal 109% | CAKI-1 renal 93.1% | A498 renal 114% | CCRF-CEM leukemia 104% | MOLT-4 leukemia 121%

c1cc2cccc3c4cccc5cccc(c(c1)c23)c54
inactive: SK-MEL-2 melanoma 98.7% | EKVX NSCLC 104% | SN12C renal 98.6% | TK-10 renal 102% | ACHN renal 102% | A498 renal 116% | CCRF-CEM leukemia 103% | MOLT-4 leukemia 105%

CCCCNC(=O)C(=O)NCCCC
inactive: SK-MEL-2 melanoma 123% | EKVX NSCLC 95.5% | SN12C renal 98.8% | TK-10 renal 96.4% | ACHN renal 110% | CAKI-1 renal 91.8% | CCRF-CEM leukemia 101% | MOLT-4 leukemia 129%

CC1(C)S(=O)(=O)OCCOS1(=O)=O
inactive: SK-MEL-2 melanoma 115% | EKVX NSCLC 94.8% | SN12C renal 101% | TK-10 renal 93.2% | ACHN renal 106% | CAKI-1 renal 93.9% | A498 renal 101% | CCRF-CEM leukemia 78.8% | MOLT-4 leukemia 102%

COc1ccccc1C1OC2=Nc3cc(C)c(C)cc3NC2C1=O (configuration not stated)
inactive: SK-MEL-2 melanoma 105% | EKVX NSCLC 83.9% | SN12C renal 81.2% | TK-10 renal 55.1% | ACHN renal 16.5% | CAKI-1 renal 60.3% | CCRF-CEM leukemia 86.8% | MOLT-4 leukemia 97.8%
